The first assay deals with LEGO organoid PTCC (PTEN-/-; TP53-/-; CDKN2A-/-; CDKN2B-/-). Briefly: bioluminescence (viable cell) signal fold change after vs before treatment, normalised to DMSO (ratio); higher = more tumour cell growth / less inhibition. As to conditions: 10 µM; treatment time 6 days. As to the method:
(§1)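 Luc2-labelled iPSC-derived glioblastoma-like organoids (LEGOs, genotypes PT = PTEN-/-;TP53-/-, PTCC = plus CDKN2A/B-/-, PTN = plus NF1-/-) were treated with 10 uM drug for 6 days (applied every other day) at 37 C. Bioluminescence imaging was done before treatment and 2 days after the last dose. BLI signals were normalised to the DMSO control on the same day and then to the pre-treatment signal (N=3).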
In the case of `CC(=O)Oc1ccccc1C(=O)O` [Aspirin], the bioluminescence came out at 0.785. With `Nc1ccn([C@@H]2O[C@H](CO)[C@@H](O)[C@@H]2O)c(=O)n1` [Cytarabine], the bioluminescence is 1.15. Still for that read-out and setting: the value for `CC[C@@H]1/C=C(\C)C[C@H](C)C[C@H](OC)[C@H]2O[C@@](O)(C(=O)C(=O)N3CCCC[C@H]3C(=O)O[C@H](/C(C)=C/[C@@H]3CC[C@H](Cl)[C@H](OC)C3)[C@H](C)[C@@H](O)CC1=O)[C@H](C)C[C@@H]2OC` [Pimecrolimus] was 0.535. Same read-out and setting: the value for `CN1CCN(C2=Nc3cc(Cl)ccc3Nc3ccccc32)CC1` [Clozapine] was 0.388.

With `CC1=NN(c2ccccc2)C(=O)C1` [Edaravone], the bioluminescence amounted to 0.508.

As to `O=C(CCCCCCC(=O)Nc1ccccc1)NO` [Vorinostat], the bioluminescence turned out to be 0.409. As to `CCN(CC)CC(=O)Nc1c(C)cccc1C.Cl` [Lidocaine hydrochloride], the bioluminescence was determined as 1.11. The same measure, in the same setting: the same measure for `Clc1ccc(COC(Cn2ccnc2)c2ccc(Cl)cc2Cl)c(Cl)c1.O=[N+]([O-])O` (stereo not given) [Miconazole nitrate]: 0.22; for `CC(C)NCC(O)COc1cccc2ccccc12.Cl` (stereo not given) [Propranolol hydrochloride]: 0.672. On to `CCOc1nc2cccc(C(=O)O)c2n1Cc1ccc(-c2ccccc2-c2nn[nH]n2)cc1` [Candesartan], for which the bioluminescence came out at 1.68.

Consider `CC(=O)OCC(=O)[C@@]1(O)[C@H](C)C[C@H]2[C@@H]3CCC4=CC(=O)C=C[C@]4(C)[C@@]3(F)[C@@H](O)C[C@@]21C` [Dexamethason acetate], for which the bioluminescence stood at 0.467. On the same count and under the same terms, the same measure for `Cc1cccc(N(C)C(=S)Oc2ccc3ccccc3c2)c1` [Tolnaftate]: 0.931. The same measure, in the same setting: the same measure for `NCCS(=O)(=O)O` [Taurine]: 0.71.

For the next assay, the system named is LEGO organoid PTN (PTEN-/-; TP53-/-; NF1-/-). The description is as above. The note with it: 10 µM; treatment time 6 days. How it is done:
as §1
For `CC/C(=C(\c1ccccc1)c1ccc(OCCN(C)C)cc1)c1ccccc1` [Tamoxifen], the bioluminescence was determined as 0.103. Same read-out and setting: the value for `Nc1nc(Cl)nc2c1ncn2[C@H]1C[C@H](O)[C@@H](CO)O1` [Cladribine] was 1.05. The same measure, in the same setting: the same measure for `Cl.N=C(N)NC(=O)Cc1c(Cl)cccc1Cl` [Guanfacine hydrochloride]: 0.496; for `CCN(CC)C(=O)[C@]1(c2ccccc2)C[C@@H]1CN.Cl` [Milnacipran hydrochloride]: 2.39. Same read-out and setting: the same measure for `CCc1c2c(nc3ccc(OC(=O)N4CCC(N5CCCCC5)CC4)cc13)-c1cc3c(c(=O)n1C2)COC(=O)[C@]3(O)CC.Cl.O.O.O` [Irinotecan hydrochloride trihydrate]: 1.15; for `C#CCN[C@@H]1CCc2ccccc21.CS(=O)(=O)O` [Rasagiline Mesylate]: 1.25; for `CNS(=O)(=O)CCc1ccc2[nH]cc(C3CCN(C)CC3)c2c1.Cl` [Naratriptan hydrochloride]: 1.2. On to `CCOC(=O)OC(C)OC(=O)[C@@H]1N2C(=O)[C@@H](NC(=O)[C@H](N)c3ccccc3)[C@H]2SC1(C)C.Cl` (stereo not given in full) [Bacampicillin hydrochloride], for which the bioluminescence was 3.29. The same measure, in the same setting: the value for `Cc1oncc1C(=O)Nc1ccc(C(F)(F)F)cc1` [Leflunomide] was 3.5; that for `COc1cc(C(=O)NCc2ccc(OCCN(C)C)cc2)cc(OC)c1OC.Cl` [Trimethobenzamide hydrochloride] was 0.646; that for `CO[C@H]1C[C@@H]2CC[C@@H](C)[C@@](O)(O2)C(=O)C(=O)N2CCCC[C@H]2C(=O)O[C@H]([C@H](C)C[C@@H]2CC[C@@H](OC(=O)C(C)(CO)CO)[C@H](OC)C2)CC(=O)[C@H](C)/C=C(\C)[C@@H](O)[C@@H](OC)C(=O)[C@H](C)C[C@H](C)/C=C/C=C/C=C/1C` [Temsirolimus] was 0.856. In the case of `CS(=O)(=O)c1ccc(C(=O)Nc2ccc(Cl)c(-c3ccccn3)c2)c(Cl)c1` [Vismodegib], the bioluminescence came to 0.888.

As to `COc1ccc2c(c1)c(CC(=O)O)c(C)n2C(=O)c1ccc(Cl)cc1` [Indometacin], the bioluminescence was 1.76. Turning to `CS(=O)(=O)CCNCc1ccc(-c2ccc3ncnc(Nc4ccc(OCc5cccc(F)c5)c(Cl)c4)c3c2)o1` [Lapatinib], the bioluminescence turned out to be 1.93. For `Cl.O.O=C1Cc2cc(CCN3CCN(c4nsc5ccccc45)CC3)c(Cl)cc2N1` [Ziprasidone hydrochloride monohydrate], the bioluminescence turned out to be 0.716. As for `COc1cc(Nc2c(C#N)cnc3cc(OCCCN4CCN(C)CC4)c(OC)cc23)c(Cl)cc1Cl` [Bosutinib], the bioluminescence is 0.669. In the case of `C=C/C=C/C[C@@H](C)[C@@H](O)[C@H]1C(=O)N[C@@H](CC)C(=O)N(C)CC(=O)N(C)[C@@H](CC(C)C)C(=O)N[C@@H](C(C)C)C(=O)N(C)[C@@H](CC(C)C)C(=O)N[C@@H](C)C(=O)N[C@H](C)C(=O)N(C)[C@@H](CC(C)C)C(=O)N(C)[C@@H](CC(C)C)C(=O)N(C)[C@@H](C(C)C)C(=O)N1C` [Voclosporin], the bioluminescence amounted to 0.446.

The record behind these values is the supplement of paper PMC10811239.
